These results are taken from PubChem BioAssay.

Assay [1] can be described thus: antimalarial activity against Dd2 strain (AID 2302;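 active = growth inhibition above 50% at the single 2 µM test dose, taken to imply half-maximal potency below 2 µM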;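 also: 0% = DMSO untreated growth and 100% = chloroquine plus artemisinin killed control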). Particulars: P. falciparum Dd2 in RBCs, LDH growth readout, 72 h; at 2 µM; active compounds read high.
Assay [2] in a line: human hepatoma cell viability loss – ATP luminescence, cytotoxicity control for P. falciparum antimalarial project, primary screen (AID 2303;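 active = inhibition above 50%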;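 also: 0% = DMSO wells and 100% = digitonin-killed cells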). Particulars: HepG2 viability, 24-48 h, at 10 µM, active compounds read high.
Assay [3] concerns the target L-lactate dehydrogenase (Plasmodium falciparum (isolate CDC / Honduras)) (UniProt Q27743). In words: PfLDH activity inhibition – cell lysate, 3D7 strain, counter-screen for P. falciparum growth inhibition project (AID 2304).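 Also: 0% = vehicle and 100% = reference inhibitor.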 The following applies: P. falciparum 3D7 crude extract, LDH APAD/NBT absorbance; at 2 µM; active compounds read high. (Counterscreens check selectivity or assay interference.)

Assay [4] in a line: inhibition of 3D7 malaria parasite growth – strain 3D7 (AID 2306).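 Also: 0% = DMSO wells and 100% = chloroquine plus artemisinin control wells.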 The following applies: P. falciparum 3D7 erythrocytic growth, LDH absorbance, 72 h; at 2 µM; active compounds read high.
The target in assay [5] is Calcium-dependent protein kinase 1 (Plasmodium falciparum (isolate 3D7)) (UniProt P62344). In words: PfCDPK1 kinase inhibitors, biochemical, TCAMS library (AID 1159585; cut-off not given, nearly all actives have IC50 up to about 0.98 µM;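 also: inhibitors leave more ATP so luminescence rises with inhibition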). The following applies: recombinant PfCDPK1, Kinase-Glo ATP depletion luminescence. (In general: Kinase-Glo reads ATP consumption through a luciferase reaction.)
For assay [6], the target named is Plasmodium falciparum protein kinase 6 (PK6, PF3D7_1337100) (UniProt Q8IDW1). In words: PfPK6 kinase inhibitors, biochemical, TCAMS library (AID 1159586). Particulars: recombinant PfPK6, Kinase-Glo ATP depletion luminescence.
Assay [7] addresses Protein kinase 7 (PK7), Plasmodium falciparum 3D7 (PF3D7_0213400) (UniProt Q7YTF7). Put plainly: inhibition of Plasmodium PK7 catalytic activity – biochemical, TCAMS antimalarial set, Kinase-Glo luminescence (AID 1159587). Particulars: recombinant PfPK7, Kinase-Glo ATP depletion luminescence.
Assay [8] deals with Calcium-dependent protein kinase 4 (Plasmodium falciparum (isolate 3D7)) (UniProt Q8IBS5). In words: PfCDPK4 kinase inhibitors, biochemical, TCAMS library (AID 1159588; cut-off not given, nearly all actives have IC50 up to about 0.91 µM). Particulars: recombinant PfCDPK4, Kinase-Glo ATP depletion luminescence.

A number with no mark means an inactive call. For some of these results: Potency and affinity values are given separately. Active and inactive are the calls of the source. Unless noted, no rule for the calls is given here.

Sequence of Calcium-dependent protein kinase 4 (Plasmodium falciparum (isolate 3D7)) (Q8IBS5 whole entry, looked up): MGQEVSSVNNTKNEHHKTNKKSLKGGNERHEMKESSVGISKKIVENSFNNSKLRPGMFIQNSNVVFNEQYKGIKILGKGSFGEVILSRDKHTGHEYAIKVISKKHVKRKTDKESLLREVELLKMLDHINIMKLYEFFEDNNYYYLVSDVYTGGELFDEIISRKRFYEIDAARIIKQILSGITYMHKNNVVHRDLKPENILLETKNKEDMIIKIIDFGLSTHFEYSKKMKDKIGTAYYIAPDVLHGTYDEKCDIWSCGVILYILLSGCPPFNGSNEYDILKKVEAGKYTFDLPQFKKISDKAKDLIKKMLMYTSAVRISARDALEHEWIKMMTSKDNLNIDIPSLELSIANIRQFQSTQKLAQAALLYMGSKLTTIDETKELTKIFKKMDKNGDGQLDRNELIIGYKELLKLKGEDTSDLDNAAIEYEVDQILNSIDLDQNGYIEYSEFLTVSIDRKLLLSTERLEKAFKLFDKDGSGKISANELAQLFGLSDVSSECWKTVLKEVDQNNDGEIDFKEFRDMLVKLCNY
Sequence of Protein kinase 7 (PK7), Plasmodium falciparum 3D7 (PF3D7_0213400) (Q7YTF7 1-343): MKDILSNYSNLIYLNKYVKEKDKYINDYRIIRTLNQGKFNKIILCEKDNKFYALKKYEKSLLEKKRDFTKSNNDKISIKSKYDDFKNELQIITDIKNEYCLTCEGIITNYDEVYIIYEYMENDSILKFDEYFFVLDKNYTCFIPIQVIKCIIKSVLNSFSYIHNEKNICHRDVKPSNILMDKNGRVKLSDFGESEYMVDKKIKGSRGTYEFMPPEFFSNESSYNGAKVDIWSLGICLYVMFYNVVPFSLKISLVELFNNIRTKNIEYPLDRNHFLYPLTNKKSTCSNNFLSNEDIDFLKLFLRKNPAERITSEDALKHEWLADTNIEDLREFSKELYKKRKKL
Sequence of Calcium-dependent protein kinase 1 (Plasmodium falciparum (isolate 3D7)) (P62344 whole entry, looked up): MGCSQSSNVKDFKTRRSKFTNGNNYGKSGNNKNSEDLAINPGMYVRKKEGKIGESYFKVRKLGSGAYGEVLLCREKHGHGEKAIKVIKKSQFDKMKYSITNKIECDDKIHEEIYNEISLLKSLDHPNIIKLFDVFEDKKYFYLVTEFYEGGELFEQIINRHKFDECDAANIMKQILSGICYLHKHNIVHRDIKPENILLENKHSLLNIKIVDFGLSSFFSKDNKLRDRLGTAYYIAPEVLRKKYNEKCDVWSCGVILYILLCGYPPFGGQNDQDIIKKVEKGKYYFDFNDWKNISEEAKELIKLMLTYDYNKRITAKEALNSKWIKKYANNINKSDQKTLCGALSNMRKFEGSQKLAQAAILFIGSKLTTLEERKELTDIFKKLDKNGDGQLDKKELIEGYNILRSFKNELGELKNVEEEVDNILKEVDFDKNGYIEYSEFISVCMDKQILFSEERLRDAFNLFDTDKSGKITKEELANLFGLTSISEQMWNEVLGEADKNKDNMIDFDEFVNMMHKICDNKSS
Sequence of Plasmodium falciparum protein kinase 6 (PK6, PF3D7_1337100) (Q8IDW1 1-305): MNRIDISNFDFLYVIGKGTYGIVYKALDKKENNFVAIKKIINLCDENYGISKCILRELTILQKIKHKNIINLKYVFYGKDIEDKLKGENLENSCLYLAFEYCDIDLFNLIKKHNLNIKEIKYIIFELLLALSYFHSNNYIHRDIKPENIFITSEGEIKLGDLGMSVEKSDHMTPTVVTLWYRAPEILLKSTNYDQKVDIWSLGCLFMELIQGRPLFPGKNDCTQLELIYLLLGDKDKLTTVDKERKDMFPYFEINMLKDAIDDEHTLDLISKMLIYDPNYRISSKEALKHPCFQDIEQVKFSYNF
Sequence of L-lactate dehydrogenase (Plasmodium falciparum (isolate CDC / Honduras)) (Q27743 whole entry, looked up): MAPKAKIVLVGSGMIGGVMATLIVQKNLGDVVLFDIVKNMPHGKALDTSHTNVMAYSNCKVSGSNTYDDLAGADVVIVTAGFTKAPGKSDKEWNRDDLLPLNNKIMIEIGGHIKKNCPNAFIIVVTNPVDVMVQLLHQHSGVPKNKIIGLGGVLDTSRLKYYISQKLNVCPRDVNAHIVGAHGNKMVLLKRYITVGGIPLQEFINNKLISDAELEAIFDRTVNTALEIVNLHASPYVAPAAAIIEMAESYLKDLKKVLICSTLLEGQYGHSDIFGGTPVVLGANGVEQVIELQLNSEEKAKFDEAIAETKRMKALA

Consider `COc1ccc(-n2cc(C(=O)c3cc(Br)ccc3O)cc(C#N)c2=O)cc1Cl`, for which the growth inhibition was 23% in assay [1] and 99% (active) in assay [4]. The inhibition is 29% in assay [2] and -5% in assay [3]. The outcome in assay [5], in assay [6], in assay [7] and in assay [8] was inactive.

Take `Nc1ncc(-c2ccc3nccc(-c4ccncc4)c3c2)cc1S(=O)(=O)N1CCCCC1`: the growth inhibition in assay [1] and in assay [4] was 100% (active) throughout. Further, the inhibition in assay [2] is 25%; in assay [3], 3%. The result in assay [5], in assay [6], in assay [7] and in assay [8] was inactive.

Turning to `O=C(NCCc1cccc(Cl)c1Cl)c1ccc(N2CCN(c3ccncc3)CC2)nc1`, the growth inhibition was 79% (active) in assay [1] and 101% (active) in assay [4]. Besides, the inhibition in assay [2] is 38%; in assay [3], 2%. In addition, the result in assay [5], in assay [6], in assay [7] and in assay [8] was inactive.

Take `COc1ccc2ncc(F)c(NC(=O)C3CCC(NCc4cc5c(F)cccc5[nH]4)CC3)c2n1` (stereo not given): the growth inhibition is 29% in assay [1] and 91% (active) in assay [4]. The inhibition in assay [2] was 39%; in assay [3], -1%. Further, the outcome in assay [5], in assay [6], in assay [7] and in assay [8] was inactive.

For `COc1ccc(CNCc2ccc(-c3ccc(-c4nc5ccc(C(F)(F)F)cc5[nH]4)s3)cc2)cc1`, the growth inhibition in assay [1] is 98% (active); in assay [4], 100% (active). In addition, the inhibition in assay [2] is 38%; in assay [3] it was -1%. The result in assay [5], in assay [6], in assay [7] and in assay [8] was inactive.

`CC(C)C(=O)ONC1=NC(C)(C)N(OCCCOc2cc(Cl)c(Cl)cc2Cl)C(NOC(=O)C(C)C)=N1`: the results for the growth inhibition in assay [1] and in assay [4] were 93% (active) and 92% (active), respectively. The inhibition is 64% (active) in assay [2] and -9% in assay [3]. Moreover, the result in assay [5], in assay [6], in assay [7] and in assay [8] was inactive.

For `O=S(=O)(NCCN1CCCC1)c1cccc(-c2cccc(CNCCc3cccs3)c2)c1`, the growth inhibition in assay [1] was 45%; in assay [4], 102% (active). The inhibition in assay [2] was 30%; in assay [3] it was 0%. The outcome in assay [5], in assay [6], in assay [7] and in assay [8] was inactive.

Regarding `COc1ccc2nccc([C@@H](O)CN3CCC(NC(=O)c4ccc(C5(C(F)(F)F)N=N5)cc4)CC3)c2c1`, the figures for the growth inhibition in assay [1] and in assay [4] were 41% and 97% (active), respectively. For the same molecule, the inhibition is 8% in assay [2] and -8% in assay [3]. For the same molecule, the result in assay [5], in assay [6], in assay [7] and in assay [8] was inactive.

As for `CN(C)CCCOC(=O)c1cc2cc(-c3ccccc3)ccc2n1S(=O)(=O)Cc1ccccc1`, the growth inhibition was 70% (active) in assay [1] and 101% (active) in assay [4]. The inhibition in assay [2] is 13%; in assay [3], -5%. Also, the outcome in assay [5], in assay [6], in assay [7] and in assay [8] was inactive.

Turning to `CCc1c(CCNCCCCCCNCCc2ccc(OC)cc2)ccc(OC)c1OC`, the growth inhibition is -1% in assay [1] and 98% (active) in assay [4]. Moreover, the results for the inhibition in assay [2] and in assay [3] were 16% and 8%, respectively. Moreover, the result in assay [5], in assay [6], in assay [7] and in assay [8] was inactive.

As to `Cc1c(F)cc(C(=O)NC2CC2)cc1-c1ccc2c(cnn2S(=O)(=O)c2cccs2)c1`, the growth inhibition is 68% (active) in assay [1] and 92% (active) in assay [4]. Further, the inhibition in assay [2] was 32%; in assay [3], -4%. Further, the result in assay [5], in assay [6], in assay [7] and in assay [8] was inactive.

As to `CC(C)c1ccc(NC(=O)c2ccc(C(=O)NC3CCN(CC4CCCCC4)C3)cc2)cc1` (stereo not given), the growth inhibition in assay [1] was 26%; in assay [4] it was 93% (active). For the same molecule, the inhibition in assay [2] is 35%; in assay [3], 3%. Further, the result in assay [5], in assay [6], in assay [7] and in assay [8] was inactive.

Turning to `CCOC(=O)c1c(SCc2cccc(F)c2F)[nH]c2ccccc2c1=O`, the figures for the growth inhibition in assay [1] and in assay [4] were 95% (active) and 98% (active), respectively. In addition, the figures for the inhibition in assay [2] and in assay [3] were 1% and -2%, respectively. Also, the result in assay [5], in assay [6], in assay [7] and in assay [8] was inactive.

For the molecule `Cc1cccc2[nH]c(-c3cccc(-c4ccc(NC(=O)Nc5ccc(Cl)c(Cl)c5)cc4)c3)nc12`, the results for the growth inhibition in assay [1] and in assay [4] were 83% (active) and 102% (active), respectively. Besides, the inhibition is 53% (active) in assay [2] and 7% in assay [3]. Further, the outcome in assay [5], in assay [6], in assay [7] and in assay [8] was inactive.

Take `CC(=O)Nc1cccc(C(=O)Nc2ccc(-c3cccc(-c4nc5ccc(F)cc5[nH]4)c3)cc2)c1`: the growth inhibition is 8% in assay [1] and 96% (active) in assay [4]. The inhibition in assay [2] is 90% (active); in assay [3], 0%. The result in assay [5], in assay [6], in assay [7] and in assay [8] was inactive.

As for `Fc1cccc(CNc2ncc(-c3ccsc3)c(-c3nccs3)n2)c1`, the growth inhibition was 85% (active) in assay [1] and 91% (active) in assay [4]. The results for the inhibition in assay [2] and in assay [3] were 15% and 0%, respectively. The result in assay [5], in assay [6], in assay [7] and in assay [8] was inactive.

Regarding `C=CC[C@H](C[C@H](O)[C@H](Cc1ccccc1)NC(=O)c1nn(-c2ccccc2)nc1C)C(=O)NC1CCCCC1`, the results for the growth inhibition in assay [1] and in assay [4] were 3% and 94% (active), respectively. Moreover, the figures for the inhibition in assay [2] and in assay [3] were 6% and 5%, respectively. The result in assay [5], in assay [6], in assay [7] and in assay [8] was inactive.

As to `CCC(c1ccccc1)c1nn2c(-c3cccs3)nnc2s1` (stereo not given), the growth inhibition was 95% (active) in assay [1] and 97% (active) in assay [4]. Moreover, the inhibition in assay [2] is 10%; in assay [3], -4%. In addition, the result in assay [5], in assay [6], in assay [7] and in assay [8] was inactive.

On to `CC1CCc2sc(-c3nnc(SC(C)C(=O)N4CCCC4)o3)cc2C1` (stereo not given), for which the growth inhibition was 94% (active) in assay [1] and 93% (active) in assay [4]. Besides, the inhibition is 1% in assay [2] and 2% in assay [3]. The result in assay [5], in assay [6], in assay [7] and in assay [8] was inactive.

In the case of `N#Cc1cccc(Nc2nccc(NCC(O)c3ccccc3C(F)(F)F)n2)c1` (stereo not given), the growth inhibition in assay [1] is 39%; in assay [4], 98% (active). The inhibition in assay [2] is 36%; in assay [3] it was 3%. In addition, the result in assay [5], in assay [6], in assay [7] and in assay [8] was inactive.

Usually inhibition stands for the change of the read-out against control, counted positive when it falls.
